From the supplement of paper PMC9588786
Counter-ions that a name gives are not always drawn. ± gives the standard deviation of the averaged measurements.

Each compound was assayed on HT-1080 (assay: relative cell viability with RSL3 co-treatment (fraction of control); higher = stronger protection from RSL3-induced ferroptosis (higher viability)). Conditions: 10 µM.
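Note: viability read as CCK-8 absorbance at 450 nm in cells co-exposed to the GPX4 inhibitor RSL3, relative to a 0.01% DMSO vehicle control.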

Compound	relative cell viability
C[C@H](NC(=O)/C(C#N)=C/c1cccc(Br)n1)c1ccccc1	0.807 ± 0.13
Cc1csc(-c2nnc(Nc3ccc(Oc4ncccc4-c4ccnc(N)n4)cc3)c3ccccc23)c1	0.56 ± 0.087
Nc1nccc(Oc2ccc(NC(=O)c3c[nH]cc(-c4ccc(F)cc4)c3=O)cc2F)c1Cl	0.57 ± 0.036
Cc1c(NC(=O)OC[C@@H]2COCCN2)cn2ncnc(Nc3ccc4c(cnn4Cc4cccc(F)c4)c3)c12	0.793 ± 0.023
CCN1CCN(Cc2ccc(C(=O)Nc3ccc(C)c(Oc4ccc5c(c4)CC(=O)N5)c3)cc2C(F)(F)F)CC1	0.46 ± 0.046
Cc1cc(Nc2ncc(Cl)c(Nc3ccccc3S(=O)(=O)C(C)C)n2)c(OC(C)C)cc1C1CCNCC1 [Ceritinib (LDK378)]	0.513 ± 0.057
C[C@@H](Oc1cc(-n2cnc3ccc(CN4CCN(C)CC4)cc32)sc1C(N)=O)c1ccccc1C(F)(F)F	0.573 ± 0.042
COc1ccc(CNC(=O)Nc2ncc([N+](=O)[O-])s2)cc1	0.45 ± 0.03
CCOC(=O)c1cnc2ccc(-c3cncc(NS(=O)(=O)c4ccccc4)c3)cn12	0.717 ± 0.09
O=C1NC(=O)/C(=C/c2ccc3c(c2)OC(F)(F)O3)S1	0.82 ± 0.07
O=S(=O)(c1cccc2cnccc12)N1CCCNCC1 [Fasudil (HA-1077) HCl]	1.13 ± 0.1
CSc1cccc(Nc2ncc3cc(-c4c(Cl)cccc4Cl)c(=O)n(C)c3n2)c1	0.683 ± 0.1
Cc1[nH]c(/C=C2\C(=O)Nc3ccc(S(=O)(=O)N(C)c4cccc(Cl)c4)cc32)c(C)c1C(=O)N1CCN(C)CC1	0.547 ± 0.075
CCNC(=O)Nc1ccc(-c2nc3c(c(N4CCOC[C@@H]4C)n2)CCN(C2COC2)C3)cc1	0.503 ± 0.2
Cc1nc(Nc2n[nH]c3c2CN(C(=O)N[C@H](CN(C)C)c2ccccc2)C3(C)C)c2sccc2n1	0.557 ± 0.032
Nc1ccc(-c2ccc3ncc4ccc(=O)n(-c5cccc(C(F)(F)F)c5)c4c3c2)cn1 [Torin 2]	0.687 ± 0.047
CN(C)CCCn1cc(C2=C(c3c[nH]c4ccccc34)C(=O)NC2=O)c2ccccc21	0.837 ± 0.045
O=C(O)C(Cc1ccccc1[N+](=O)[O-])=NNc1nc(-c2ccc(Cl)c(Cl)c2)cs1 (mixture of isomers)	1.27 ± 0.046
O=C1NC(=O)C(=Cc2ccc(-c3ccc(F)cc3)o2)S1 (stereo in doubt)	0.887 ± 0.11

Compound	relative cell viability
CCN(CC)CCCC(C)Nc1ccnc2cc(Cl)ccc12 (stereo not drawn) [Chloroquine Phosphate]	0.817 ± 0.12
N#CC1(c2ccc(NC(=O)c3cccnc3NCc3ccncc3)cc2)CCCC1 [Apatinib]	0.643 ± 0.046
CC(=O)c1c(C)c2cnc(Nc3ccc(N4CCNCC4)cn3)nc2n(C2CCCC2)c1=O	0.623 ± 0.074
C=CC(=O)Nc1cccc(Sc2nc(Nc3ccc(N4CCN(C)CC4)cc3)ncc2Cl)c1	0.423 ± 0.035
CCn1c(=O)c(-c2ccc(-c3cncs3)cc2Cl)cc2cnc(Nc3ccc(N4CCN(C)CC4)cc3)nc21	0.833 ± 0.032
C[C@H]1[C@H](C)CC[C@]2(C(=O)O)CC[C@]3(C)C(=CC[C@@H]4[C@@]5(C)C[C@@H](O)[C@H](O)[C@@](C)(CO)[C@@H]5CC[C@]43C)[C@H]12 [Asiatic Acid]	0.58 ± 0.14
Cc1cnc(NC(=O)Nc2cc(Br)c(C)cc2OC[C@@H]2CNCCO2)cn1	0.447 ± 0.17
CN1CCN(c2cccc(Nc3nc4c(-c5ccc(S(C)(=O)=O)cc5)cccn4n3)c2)CC1	1.21 ± 0.03
COc1ncc(-c2cc(-c3ncc(CN4C[C@@H](C)O[C@@H](C)C4)o3)c3cn[nH]c3c2)cc1NS(C)(=O)=O	0.563 ± 0.051
CC(C)c1cnn2c(NCc3ccccc3)cc(NCCCCCCN)nc12	0.623 ± 0.085
CN1CCN(c2nc(C3=C(c4c[nH]c5ccccc45)C(=O)NC3=O)c3ccccc3n2)CC1 [Sotrastaurin]	0.903 ± 0.042
CS(=O)(=O)N1CCN(Cc2cc3nc(-c4cccc5[nH]ncc45)nc(N4CCOCC4)c3s2)CC1 [Pictilisib (GDC-0941)]	0.547 ± 0.11
CNC(=O)Nc1ccc(-c2nc(N3CC4CCC(C3)O4)c3cnn(C4CCC5(CC4)OCCO5)c3n2)cc1	0.483 ± 0.14
CNC(=O)c1cc(Oc2ccc(NC(=O)Nc3ccc(Cl)c(C(F)(F)F)c3)c(F)c2)ccn1 [Regorafenib (BAY 73-4506)]	0.483 ± 0.086
N#C/C(=C(/N)Sc1ccc(N)cc1)c1ccccc1C(F)(F)F	0.913 ± 0.038
CN1CCN(CCOc2cc(OC3CCOCC3)c3c(Nc4c(Cl)ccc5c4OCO5)ncnc3c2)CC1 [Saracatinib (AZD0530)]	0.727 ± 0.16
COc1cc2ncnc(Nc3ccc(O)c(Br)c3)c2cc1OC	0.8167 ± 0.0058
C[C@@H]1COC(Nc2ccc3ncnc(Nc4ccc(OCc5nccs5)c(Cl)c4)c3c2)=N1 [Varlitinib]	0.597 ± 0.1
Cc1ccc(S(=O)(=O)/C=C/C#N)cc1	0.463 ± 0.042
